PubChem BioAssay AID1211 (NMMLSC, 2008)
Activity calls are given as the source filed them. How the calls were made is not given here.

biological target: Estrogen receptor (Homo sapiens) (UniProt P03372); assay: ERalpha ligand binders by competition, primary screen, cell-based, Cos7 ERalpha-GFP, flow cytometry (AID 1211); conditions: fluorescent ligand competition, at 10 µM, hits give high values;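 further: 0% = DMSO vehicle wells and 100% = no E2-Alexa633 signal left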
Sequence (P03372 whole entry, looked up): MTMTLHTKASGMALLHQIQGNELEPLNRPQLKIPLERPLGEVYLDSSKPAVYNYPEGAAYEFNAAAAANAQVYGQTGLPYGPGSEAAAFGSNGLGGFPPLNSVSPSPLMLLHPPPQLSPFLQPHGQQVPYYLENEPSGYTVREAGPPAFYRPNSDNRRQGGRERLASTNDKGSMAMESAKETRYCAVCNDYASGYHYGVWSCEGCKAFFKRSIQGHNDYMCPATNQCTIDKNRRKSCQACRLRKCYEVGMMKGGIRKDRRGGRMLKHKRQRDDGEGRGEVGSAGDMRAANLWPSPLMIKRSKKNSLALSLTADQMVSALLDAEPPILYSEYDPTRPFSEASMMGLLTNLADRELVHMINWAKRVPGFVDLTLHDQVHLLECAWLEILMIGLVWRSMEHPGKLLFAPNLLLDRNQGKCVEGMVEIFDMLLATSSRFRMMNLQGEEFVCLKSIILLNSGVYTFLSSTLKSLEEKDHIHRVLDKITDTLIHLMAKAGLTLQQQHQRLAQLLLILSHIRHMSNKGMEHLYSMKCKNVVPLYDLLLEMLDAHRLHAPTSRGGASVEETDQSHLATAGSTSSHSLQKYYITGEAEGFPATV

Inhibition of ligand binding, active:
CCCNC(=O)c1ccc2c(c1)C1C3CCC(C3)C1C(c1ccccc1)N2 (centres undefined) 67%, CCNC(=O)c1ccc2c(c1)C1C3CCC(C3)C1C(c1ccccc1)N2 (centres undefined) 66%, CC(=O)Oc1ccc(C2Nc3c(C(=O)O)ccc([N+](=O)[O-])c3C3C=CCC32)cc1 (centres undefined) 85%, COc1cc([N+](=O)[O-])cc2c1N[C@@H](c1ccc(C(=O)O)cc1)[C@H]1CC=C[C@@H]21 71%, COc1ccc(NS(=O)(=O)c2ccc3c(c2)[C@H]2C=CC[C@H]2[C@@H](c2ccc(C(=O)O)cc2)N3)cc1 100%

Inhibition of ligand binding, inactive:
COc1cc2c(cc1OC)CC(C)(C)N(Cc1ccco1)C2 0%, O=C(Oc1cccc(-c2cnc3ccccc3n2)c1)c1ccco1 12%, CCOc1ccc(NS(=O)(=O)c2ccc3c(c2)[C@H]2C=CC[C@H]2[C@@H](c2ccc([N+](=O)[O-])cc2)N3)cc1 9%, COc1ccc(Oc2ccc3c(c2)c2c4n3CCNC4CCC2)cc1 (centres undefined) 0%, COC(=O)c1ccc2c(c1)C1C=CCC1C(c1cccc([N+](=O)[O-])c1)N2 (centres undefined) 10%, COC(=O)c1ccc(OCc2c(C)noc2C)cc1 22%, CC1(C)CC(=O)c2cn(-c3ccc(Cl)cc3)c(=N)c(C#N)c2C1 35%, Oc1ccc2c(c1)c1c3n2CCNC3CCC1 (centres undefined) 0%, CC(Nc1ccc(N2CCNCC2)cc1[N+](=O)[O-])C12CC3CC(CC(C3)C1)C2 (centres undefined) 5%, CC(=O)c1ccc2c(c1)C1C=CCC1C(c1ccncc1)N2 (centres undefined) 9%, COc1cc([C@@H]2Nc3ccc(S(=O)(=O)Nc4ccccc4F)cc3[C@@H]3C=CC[C@@H]32)cc(OC)c1OC 5%, CC(C)C1CC(CCNCc2ccc3c(c2)OCO3)(c2ccccc2)CCO1 (centres undefined) 26%, O=C(O)COc1cc2oc(=O)c3c(c2cc1Cl)CCCC3 0%, COc1ccc(CCn2c(SCC(=O)Nc3cc(C)on3)nc3ccsc3c2=O)cc1OC 33%, C=C1C2C[C@H](O)C(C)(C)[C@@]2(O)[C@H](O)C[C@]23C[C@@](C)(O)[C@H](CC[C@H]12)[C@H]3O (some centres undefined) 30%, Cn1c(SCC(=O)N2c3ccccc3CCc3ccccc32)nnc1-c1cc2ccccc2cc1O 34%, CCOc1ccccc1-c1nc(-c2ccc(NC(=O)c3ccc(Br)o3)cc2)no1 52%, O=[N+]([O-])c1ccc(Cl)c2c1C1C=CCC1C(c1ccccn1)N2 (centres undefined) 53%, O=C(O)C1Nc2c(O)cccc2C2C=CCC12 (centres undefined) 6%, CC1(C)C=C(c2ccc(O)cc2)CC(C)(C)N1 8%, COc1ccc(NS(=O)(=O)c2ccc3c(c2)[C@H]2C=CC[C@H]2[C@@H](c2cccc(OC)c2OC)N3)cc1 0%, CCOc1cc2c(c([N+](=O)[O-])c1)NC(c1ccccc1)C1CC=CC21 (centres undefined) 12%, O=C(O)c1cc(-c2ccc(O)cc2)nc2ccccc12 5%, Cc1sc2ncnc(SCC(=O)NC(=O)NCc3ccco3)c2c1C 19%, COc1cc(O)c2c(=O)c3c(OC)c(O)ccc3oc2c1 63%, COc1ccc(C2CC(c3ccccc3)=NN2C(=O)CSc2nccc(=O)[nH]2)cc1 (centres undefined) 20%, CC(=O)N1c2ccc3ccccc3c2C2C=CCC2C1c1ccc(Br)cc1 (centres undefined) 48%, CC(=O)c1ccc(N2Cc3ccccc3C2)cc1 8%, O=C1CC(c2ccc3c(c2)OCO3)c2ccc3ccccc3c2N1 (centres undefined) 0%, COc1cccc(-c2[nH]nc3c2C(c2ccoc2)C(C#N)=C(N)O3)c1 (centres undefined) 23%, CC1=CC(C)C2(CO)COC(c3ccccc3O)C1C2C (centres undefined) 0%, Cc1ccc2c(c1)[C@H]1OCC[C@H]1[C@@H](c1ccncc1)N2 34%, CC1CCC2(C)c3[nH]c4ccccc4c3CCN2C1=O (centres undefined) 0%, CCOC(=O)c1ccc2c(c1)C1C=CCC1C(C(=O)O)N2 (centres undefined) 51%
